This passage reports inhibition results from PubChem BioAssay AID687036 (The Scripps Research Institute Molecular Screening Center, 2013).

About 1,400 (42%) of roughly 3,300 compounds were called active.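 How the source made its calls: active means mean inhibition across replicates above the hit cutoff derived for the earlier primary screen (cut at about 22% in these data); inactive means the rest.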 So high a share suggests a set chosen from earlier hits. Only a selection was taken, and actives are over-represented in it overall.

This experiment deals with Protein arginine N-methyltransferase 1 (Homo sapiens) (UniProt Q99873). Briefly: human PRMT1 activity-probe blockers, retest – biochemical, fluorescence polarization, triplicate, confirmation (AID 687036). Conditions: recombinant His-PRMT1, activity-based probe fluorescence polarization; at 2.79 µM; stronger effect = higher value.
Sequence of Protein arginine N-methyltransferase 1 (Homo sapiens) (Q99873 whole entry, looked up): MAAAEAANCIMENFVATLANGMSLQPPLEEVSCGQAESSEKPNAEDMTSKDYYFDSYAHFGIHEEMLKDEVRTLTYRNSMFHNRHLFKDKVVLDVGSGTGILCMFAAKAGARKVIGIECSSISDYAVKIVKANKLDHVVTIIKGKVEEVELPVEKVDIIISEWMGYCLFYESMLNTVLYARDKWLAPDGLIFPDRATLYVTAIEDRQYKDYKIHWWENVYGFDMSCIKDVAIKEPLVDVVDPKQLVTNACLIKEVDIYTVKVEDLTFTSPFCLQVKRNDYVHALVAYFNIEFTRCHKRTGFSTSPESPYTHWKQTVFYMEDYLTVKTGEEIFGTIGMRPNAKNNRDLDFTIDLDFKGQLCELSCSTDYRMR
As for `O=C1NC(=O)N(Cc2ccco2)C(=O)/C1=C\c1ccc(-c2ccc(F)cc2)o1`, the inhibition is 52.9% (active).
For `Cc1cc(N2CCNC[C@@H]2C)ccc1N1CC[C@H](O)C1` the value was 4.59% (inactive).
On to `O=C1N=c2ccccc2=C/C1=C\c1c(O)[nH]c(=S)[nH]c1=O`, for which the inhibition is 55.4% (active).
In the case of `Cc1cc(/C=C2/C(=O)NC(=O)N(Cc3ccco3)C2=O)c(C)n1-c1ccc(C(=O)O)cc1`, the inhibition is -1.23% (inactive).
With `CCOC(=O)CC(SP1(=S)OCC2(CCCCO2)C(C2CCCCO2)O1)C(=O)OCC` (stereo unspecified) the figure was 60.2% (active); with `COc1ccc(N2C(=O)/C(=C/c3ccco3)C(=O)NC2=S)cc1`, 75.2% (active).
